Compound activity deposited in PubChem BioAssay by National Center for Advancing Translational Sciences (NCATS).
This is a sample that favours compounds with a hit; in the whole collection about 18% have one here.
Six1-Eya2 blk: Six1/Eya2 interaction inhibition. AlphaScreen GST-Six1/His-Eya2 binding, biochemical; stronger effect = lower value. AID 651725. activity change, % (test concentration not listed). hit rate 0.56% among 360,000; in the data active = activity change below about -65%; inconclusive = mostly about -30% to -63%
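GST-Six1 + His-Eya2 (5X stock: 250/500 nM); Tris pH 8.0, 300 mM NaCl, 0.05% BSA, 0.02% Tween 20; GSH donor/Ni acceptor beads; 1 h 37 °C dark; AlphaScreen readout.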
CtBP-E1A inh: blocks the CtBP interaction with E1A | hit rate 0.49% among 340,000 | AlphaScreen GST-E1A/His-CtBP binding, 1536-well; stronger effect = lower value | activity change, % (concentration not given with the values) | AID 651724; in the data active = activity change below about -65%; inconclusive = mostly about -30% to -63%
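GST-E1A and His-tagged CtBP (125 nM each as 5X stock) were preincubated with pin-transferred compound for 2 h at 37 °C in the dark, then glutathione donor and nickel acceptor beads were added for 1 h before AlphaScreen reading.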
DT40 TDP1 CPT: growth inhibition of DT40 Tdp1-/-;hTDP1 cells with camptothecin (screen for TDP1 inhibitors); chicken DT40 Tdp1-/-;hTDP1 cells + 20 nM CPT, ATP luminescence, 48 h; Potency, µM (titrated, usually from 46.2 µM), for inactives: at the top dose activity change, negative = growth inhibition, hits mostly inhibitors; hit rate 12% among 420,000; also: potency is read from the fitted curve at half-maximal effect; nearly all actives have a fitted effect of over 55% in size
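Cell growth measured by CellTiter-Glo luminescence after a minimum 48 h, 37 C compound exposure with 20 nM CPT in Tdp1-knockout DT40 cells stably expressing hTDP1, seeded 400/well; qHTS titration format.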
TDP1 block: TDP1 (human) enzyme inhibition; hit rate 0.28% among 350,000; recombinant TDP1, AlphaScreen DNA substrate cleavage; Potency, µM (doses to about 130 µM), inactives show at the highest dose activity change, negative = inhibition, actives largely listed as inhibitors; Q9NUW8; also: potency is read from the fitted curve at half-maximal effect; nearly all actives have a fitted effect of over 40% in size
Target sequence (Q9NUW8 whole entry, looked up): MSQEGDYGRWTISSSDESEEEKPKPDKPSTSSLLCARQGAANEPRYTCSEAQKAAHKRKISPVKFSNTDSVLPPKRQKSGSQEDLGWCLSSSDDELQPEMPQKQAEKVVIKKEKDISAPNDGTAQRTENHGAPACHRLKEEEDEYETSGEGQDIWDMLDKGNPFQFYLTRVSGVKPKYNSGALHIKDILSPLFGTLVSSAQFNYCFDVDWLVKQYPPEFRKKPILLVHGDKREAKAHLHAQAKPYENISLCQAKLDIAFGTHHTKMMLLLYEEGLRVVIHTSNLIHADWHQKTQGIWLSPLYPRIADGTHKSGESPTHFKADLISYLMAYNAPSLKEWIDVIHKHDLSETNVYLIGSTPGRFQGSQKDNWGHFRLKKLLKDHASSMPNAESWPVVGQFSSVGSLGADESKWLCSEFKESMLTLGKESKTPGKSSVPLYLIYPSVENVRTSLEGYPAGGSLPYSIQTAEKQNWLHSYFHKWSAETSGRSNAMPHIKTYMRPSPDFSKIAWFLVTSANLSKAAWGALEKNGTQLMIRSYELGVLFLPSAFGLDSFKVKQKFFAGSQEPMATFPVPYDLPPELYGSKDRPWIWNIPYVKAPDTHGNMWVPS
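E. coli-derived human Tdp1, 1 nM final. Cpd preinc 15 min RT; substrate 15 nM final, 5 min RT; AS bead mix 10 ug/ml final, 10 min RT. Signal loss = tyrosine-FITC cleavage. No-enzyme wells = max signal.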
IL1B secr inh: inflammasome signaling inhibition, IL-1 beta readout; THP-1 LPS/ATP IL-1B secretion, AlphaLISA, 16 h; stronger effect = lower value; activity change, % at 57.5 µM; hit rate 4.7% among 360,000; AID 743279; in the data active = activity change below about -50%; inconclusive = mostly about -30% to -49%
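THP-1 cells pretreated 1 hr with compounds (up to 57.5 uM final), then stimulated with LPS (250 ng/mL final) plus ATP (1.25 mM final); secreted IL-1B measured by AlphaLISA after 16 hr, decreased signal indicating inhibition.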
TDP1 cell noCPT: qHTS for Inhibitors of human tyrosyl-DNA phosphodiesterase 1 (TDP1): qHTS in cells in absence of CPT. DT40 Tdp1-/- hTDP1 cells, no CPT, ATP luminescence, 48 h. Potency, µM (doses to about 46.2 µM), for inactives: at the top dose activity change, negative = growth inhibition, hits mostly inhibitors. hit rate 15% among 420,000; also: potency is read from the fitted curve at half-maximal effect; nearly all actives have a fitted effect of over 55% in size
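Readout: luminescence from CellTiter-Glo after 30 min in the dark at RT. Cells: DT40 Tdp1-/- with stable hTDP1, 400/well. Exposure: compounds alone, ≥48 hr, 37 °C.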
* hit, by the source's call; [ ] = another dose, or the depositor's remark. Unless noted, calls follow the shape of the dose curve; as a rule, active = well fitted curve in the direction sought with a large enough effect; inconclusive = small, poorly fitted or top-dose-only effect, or another doubt; inactive = no such curve, though single readings can be large; an effect the other way counts as inactive or inconclusive. % is scaled to controls: 0 for no effect and ±100 for the full control effect.

CNc1c(NS(=O)(=O)c2ccc(OC)cc2)c(=O)oc2ccccc12 was read as Six1-Eya2 blk -4, CtBP-E1A inh -1, DT40 TDP1 CPT -20%, IL1B secr inh -17 and TDP1 cell noCPT inconclusive.
Screening CCOC(=O)c1sc(NC(C)=O)nc1C returned Six1-Eya2 blk 3, CtBP-E1A inh -1, DT40 TDP1 CPT inconclusive, TDP1 block 0%, IL1B secr inh inconclusive and TDP1 cell noCPT -25%.
Screening CC(C)(CNC(=O)CNC(=O)c1ccccc1F)N1CCOCC1 returned Six1-Eya2 blk 2, DT40 TDP1 CPT -1%, TDP1 block -3%, IL1B secr inh -2 and TDP1 cell noCPT -1%.
For CCCN1CCN(CCCNC(=O)c2cc3c(s2)-c2ccccc2OC3)CC1 the results were Six1-Eya2 blk 1, CtBP-E1A inh -9, DT40 TDP1 CPT inconclusive, TDP1 block 5%, IL1B secr inh inconclusive and TDP1 cell noCPT inconclusive.
Screening Cc1noc(/C=C/N(C)C)c1S(=O)(=O)N1CCCC(C(=O)NC2CCCCC2C)C1 (configuration not stated) returned Six1-Eya2 blk -1, CtBP-E1A inh -3, DT40 TDP1 CPT inconclusive, TDP1 block 8%, IL1B secr inh -13 and TDP1 cell noCPT 21µM*.
For O=C(NC(=O)c1c(Cl)cccc1Cl)Nc1ccc(Oc2cccnc2)nc1 the results were Six1-Eya2 blk -4, CtBP-E1A inh 7, DT40 TDP1 CPT 0%, TDP1 block 2%, IL1B secr inh -25 and TDP1 cell noCPT inconclusive.
`O=C(C1CCCN(S(=O)(=O)c2cccc3nsnc23)C1)N1CCCCCC1` (configuration not stated) gave Six1-Eya2 blk 5, CtBP-E1A inh -3, DT40 TDP1 CPT -25%, TDP1 block -8%, IL1B secr inh 11 and TDP1 cell noCPT inconclusive.
Screening COc1ccc(C(CNC(=O)c2cccc(S(=O)(=O)Nc3ccccc3OC)c2)N2CCOCC2)cc1 (configuration not stated) returned Six1-Eya2 blk -7, CtBP-E1A inh -10, DT40 TDP1 CPT inconclusive, TDP1 block 0%, IL1B secr inh 0 and TDP1 cell noCPT inconclusive.
CCOC(=O)C(=CNc1ccc(S(N)(=O)=O)cc1)C(=O)OCC was read as Six1-Eya2 blk 1, CtBP-E1A inh 1, DT40 TDP1 CPT -4%, TDP1 block -2%, IL1B secr inh -1 and TDP1 cell noCPT 1%.
`COc1ccc(OC)c(/C=N/NC(=O)CCN2CCN(C(c3ccccc3)c3ccccc3)CC2)c1` gave Six1-Eya2 blk -14, CtBP-E1A inh 1, DT40 TDP1 CPT inconclusive, TDP1 block 6%, IL1B secr inh -4 and TDP1 cell noCPT 16µM*.
CCN1CCN(C(c2cc3cccc(C)c3[nH]c2=O)c2nnnn2Cc2ccccc2)CC1 (configuration not stated) was read as Six1-Eya2 blk -1, CtBP-E1A inh -12, DT40 TDP1 CPT -30%, TDP1 block 3%, IL1B secr inh -3 and TDP1 cell noCPT -21%.
Nc1cccc(C(=O)OCC(=O)c2ccccc2)c1 was read as Six1-Eya2 blk -2, CtBP-E1A inh -10, DT40 TDP1 CPT -21%, TDP1 block -3%, IL1B secr inh 4 and TDP1 cell noCPT -21%.
Screening CC(C)[C@H](NC(=O)c1c(F)cccc1F)C(=O)N1CCN(c2ccc(F)cc2)CC1 returned Six1-Eya2 blk 6, CtBP-E1A inh 0, DT40 TDP1 CPT inconclusive, TDP1 block 9%, IL1B secr inh -10 and TDP1 cell noCPT 21µM*.
`Cc1ccc(-c2nc3cc(NC(=O)c4cc(Br)ccc4Cl)ccc3o2)cc1` gave DT40 TDP1 CPT 5.8µM*, TDP1 block -5%[12.3 µM] and TDP1 cell noCPT 4.6µM*.
Nc1ccccc1SC1CC(=O)N(c2ccc(Cl)c(Cl)c2)C1=O (configuration not stated) was read as Six1-Eya2 blk 0, DT40 TDP1 CPT 26µM*, TDP1 block -1%, IL1B secr inh inconclusive and TDP1 cell noCPT 13µM*.
`O=C(C1CCCCC1)N1CCC2CC1c1cc(N3CCCCC3)ccc12` (configuration not stated) gave Six1-Eya2 blk -9, CtBP-E1A inh -7, DT40 TDP1 CPT 18µM*, IL1B secr inh 51 and TDP1 cell noCPT 21µM*.
For O=C(O)CSCCn1cccn1 the results were Six1-Eya2 blk 0, CtBP-E1A inh 2, DT40 TDP1 CPT -13%, TDP1 block -1%, IL1B secr inh -7 and TDP1 cell noCPT 1%.
`O=C(CSc1nc(-c2ccc(F)cc2)nc2c1Cc1ccccc1O2)Nc1ccc(C(=O)O)cc1` gave Six1-Eya2 blk -24, CtBP-E1A inh -12, DT40 TDP1 CPT -12%, TDP1 block 5µM*, IL1B secr inh 17 and TDP1 cell noCPT -3%.
Screening CCn1c2ccccc2c2cc(NC(=O)c3ccccc3[N+](=O)[O-])ccc21 returned Six1-Eya2 blk -23, CtBP-E1A inh 3, DT40 TDP1 CPT 21µM*, TDP1 block 5%, IL1B secr inh 41 and TDP1 cell noCPT 23µM*.
Screening COc1cccc(/C=N/N2CCOCC2)c1O returned Six1-Eya2 blk 2, CtBP-E1A inh 4, DT40 TDP1 CPT 3%, TDP1 block 0%, IL1B secr inh -18 and TDP1 cell noCPT 2%.
Screening CC(=O)c1cccc(OCC(=O)Nc2ccccc2N2CCOCC2)c1 returned Six1-Eya2 blk 4, CtBP-E1A inh 11, DT40 TDP1 CPT 18µM*, TDP1 block inconclusive, IL1B secr inh inconclusive and TDP1 cell noCPT inconclusive.
CCc1c(N)nc(N)nc1Nc1ccccc1C was read as Six1-Eya2 blk 0, CtBP-E1A inh 0, DT40 TDP1 CPT inconclusive, IL1B secr inh -18 and TDP1 cell noCPT 16µM*.
Screening COc1ccc(-n2c(N)c(C#N)c3ccc([N+](=O)[O-])cc3c2=O)cc1 returned Six1-Eya2 blk -20, CtBP-E1A inh -6, DT40 TDP1 CPT -24%, TDP1 block 3%, IL1B secr inh 0 and TDP1 cell noCPT -1%.
`COc1cc2ccccc2cc1C(=O)Nc1ccc2oc(-c3ccc(F)cc3Cl)nc2c1` gave DT40 TDP1 CPT -14%, TDP1 block -7%[12.3 µM] and TDP1 cell noCPT -10%.
Cc1csc(NC(=O)c2ccc(Cl)cc2[N+](=O)[O-])n1 was read as Six1-Eya2 blk -2, CtBP-E1A inh -1, DT40 TDP1 CPT -13%, TDP1 block 5%, IL1B secr inh 0 and TDP1 cell noCPT inconclusive.
For CN(C)S(=O)(=O)Oc1cccc(C(=O)Nc2ccc(Cl)c(Cl)c2)c1 the results were Six1-Eya2 blk -12, CtBP-E1A inh 17, DT40 TDP1 CPT 7.3µM*, TDP1 block 2%, IL1B secr inh -88* and TDP1 cell noCPT 10µM*.
C[C@H]1[C@@H](O)[C@@H](C)\C=C/C=C\C=C/C=C\C=C/C=C\C=C/[C@@H](O[C@H]2O[C@@H](C)[C@@H](O)[C@@H](N)[C@@H]2O)C[C@@H]2O[C@](O)(C[C@@H](O)C[C@@H](O)[C@@H](O)CC[C@@H](O)C[C@@H](O)CC(=O)O[C@H]1C)C[C@@H](O)[C@H]2C(=O)O (stereo in doubt) was read as TDP1 block 6%[21 µM].
Screening CC(C)CCNC(=O)c1ccc2c(SCC(=O)O)c3c(nc2c1)CCC3 returned Six1-Eya2 blk 3, CtBP-E1A inh -2, DT40 TDP1 CPT -15%, IL1B secr inh -8 and TDP1 cell noCPT 14%.
Screening N#CC(C#N)=C1C(=O)N(CCN2CCOCC2)c2ccccc21 returned Six1-Eya2 blk 0, CtBP-E1A inh -3, DT40 TDP1 CPT 29µM* and TDP1 cell noCPT inconclusive.
